Results reported in PubChem BioAssay.
Records with an inconclusive call do not appear. Active and inactive are the calls of the source.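 How the source made its calls, unless noted: active means inhibition over a set limit, the all-compound mean plus 3 SD, in both replicate runs; inconclusive means over that limit in just one replicate run; inactive means at or under that limit in both runs.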

How the values were obtained:
[1] = SK-BR-3 cell growth inhibitors, pilot screen, 24 h, human (AID 572;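 active means viability at or below 10% of carrier control in both of two separate runs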;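 further: compound exposure lasted between 18 and 24 h rather than exactly 24 h; 100% = carrier-treated control wells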); settings: SK-BR-3 viability, CellTiter-Glo luminescence, at 10 µM, stronger effect = lower value
[2] = HUVEC growth inhibition – cell-based, human, primary screen (AID 575;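 active means viability at or below 30% in both replicate assays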;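 further: 100% = median of untreated cell wells with 0.1% DMSO on each plate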); settings: HUVEC proliferation, CellTiter-Glo luminescence, 72 h; at 10 µM; stronger effect = lower value
[3] = growth inhibitors of H69AR lung tumor, primary screen, human, duplicate replicates (AID 580;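 active means viability at or under a set limit in both replicates, limit being median viability minus 3 SD, cut at about 48% in these data, passing the limit was not always enough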;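 further: 100% = mean luminescence of untreated wells and 0% = no signal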); settings: H69AR lung tumor cells viability, ATP luminescence, 72 h; at 10 µM; stronger effect = lower value
[4] = reversal of MRP1-mediated doxorubicin resistance, pilot screen, H69AR cells, doxorubicin co-treatment (AID 601;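 active means viability loss from added drug above about 55%, and viability with drug at most 40%, in both replicates, limit read from the data, passing the limit was not always enough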); settings: CellTiter-Glo, 72 h, at 10 µM; for differential viability (reversal): stronger effect = higher value
[5] = 384-well plate pilot, post-Golgi transport modulator project, inhibition of yeast transport mutant growth (AID 636; in the data active means inhibition above about 31%); settings: absorbance 615 nm, about 18 h, stronger effect = higher value
[6] = growth suppression of yeast trafficking mutant, preliminary HTS, modulators of trafficking downstream of Golgi apparatus project, 1536-format plate, OD 615 nm (AID 637; in the data active means inhibition above about 30%); settings: yeast transport mutant growth, absorbance 615 nm, 18 h; stronger effect = higher value
[7] = OD615 S. cerevisiae growth inhibition, permissive medium, pilot counter-assay, permissive growth control for S. cerevisiae lifespan shortening project (AID 705;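 active means growth inhibition above 25% in both replicates, a cutoff set 3 SD above the mean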); settings: OD615, 24 h, at 10 µM, stronger effect = higher value
[8] = Restrictive medium S. cerevisiae growth inhibition, OD615, pilot screen of yeast lifespan reduction project, restrictive growth control (AID 706;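 active means growth inhibition above a set limit, 3 SD over mean compound inhibition, in both replicates, cut at about 43% in these data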;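 further: modified DeaD lifespan yeast strain shifted to restrictive glucose medium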); settings: OD615, 48 h, at 10 µM, stronger effect = higher value
[9] = viability gain of MRP-1-high H69AR cells under doxorubicin, pilot screen, MRP-1 activator project, CellTiter-Glo, duplicate (AID 807;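 active means viability increase at or above a cutoff of the median across tested compounds plus 3 SD, cut at about 8.5% in these data, passing the limit was not always enough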;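 further: compound pretreatment 18-22 h then 72 h combined with doxorubicin; 0% = doxorubicin alone and 100% = vehicle without doxorubicin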); settings: H69AR viability with doxorubicin, CellTiter-Glo luminescence; at 10 µM; stronger effect = higher value
[10] = growth suppression of beta-catenin knockout HCT116, pilot screen, human colon tumor cells (AID 823;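 active means cell viability at or below a set limit in both duplicate runs, the limit being the all-compound median minus 4 SD, cut at about 23% in these data, passing the limit was not always enough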;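 further: 0% = wells killed by 20 µM Hyamine and 100% = untreated DMSO cell wells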); settings: CellTiter-Glo, 60 h, at 10 µM, stronger effect = lower value
[11] = growth suppression of PTEN-deleted HCT116, pilot screen, cell-based, HCT116 clonal line, CellTiter-Glo (AID 824;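 active means viability at or below 27.92% in each of two runs, the all-compound median minus 4 SD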;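 further: 0% = 20 µM Hyamine control and 100% = vehicle cell control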); settings: 60 h, at 10 µM, stronger effect = lower value
[12] = inhibitors of the yeast RAM network, pilot screen, dse1pr::URA3 reporter, 5-FOA selection (AID 869);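 further: 0% = DMSO wells with no growth and 100% = 10 µM 1-NA-PP1 with full growth; RAM network block rescues cells from 5-FOA so hits raise OD615 growth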; settings: S. cerevisiae dse1pr::URA3 5-FOA growth, OD615, 2 d; at 10 µM; stronger effect = higher value; strain carries analog-sensitive mutant Cbk1 kinase
[13] = RAM signaling pathway blockade in yeast – S. cerevisiae, Pdr1DBD-CYC8 efflux-inhibited sensitized strain, primary screen (AID 1298;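 active means RAM network inhibition above 8.4% in each of two replicates, 3 SD over the compound average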;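 further: 0% = DMSO untreated cells without growth and 100% = 10 µM 1-NA-PP1 full growth; higher means more yeast growth rescued from 5-FOA killing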); settings: S. cerevisiae cbk1-as DSE1-URA3 strain, 5-FOA growth OD615, 2 d; at 50 µM; stronger effect = higher value
[14] = reducers of endogenous Her2 protein level, primary screen, SKBR3 breast tumor cells, AlphaScreen, ATP viability (AID 461;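 active means Her2 level under about 52% in both replicate screens, with viability over 70% of control, limit read from the data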;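 on Her2 level: lower value means less Her2 protein in the cells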;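 on viability: percent of carrier control wells set as 100% viability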); settings: 18-24 h, measured here: SKBR3 viability, ATP luminescence, at 10 µM
[15] = molecular target: Receptor tyrosine-protein kinase erbB-2 (Homo sapiens) (UniProt P04626); assay: as above; settings: 18-24 h, at 10 µM, stronger effect = lower value
[16] = H69AR cells + 2 uM doxorubicin, measured here: viability with 2 uM doxorubicin, stronger effect = lower value
[17] = H69AR cells, compound alone cytotoxicity

Chain of Receptor tyrosine-protein kinase erbB-2 (Homo sapiens) (P04626 whole entry, looked up): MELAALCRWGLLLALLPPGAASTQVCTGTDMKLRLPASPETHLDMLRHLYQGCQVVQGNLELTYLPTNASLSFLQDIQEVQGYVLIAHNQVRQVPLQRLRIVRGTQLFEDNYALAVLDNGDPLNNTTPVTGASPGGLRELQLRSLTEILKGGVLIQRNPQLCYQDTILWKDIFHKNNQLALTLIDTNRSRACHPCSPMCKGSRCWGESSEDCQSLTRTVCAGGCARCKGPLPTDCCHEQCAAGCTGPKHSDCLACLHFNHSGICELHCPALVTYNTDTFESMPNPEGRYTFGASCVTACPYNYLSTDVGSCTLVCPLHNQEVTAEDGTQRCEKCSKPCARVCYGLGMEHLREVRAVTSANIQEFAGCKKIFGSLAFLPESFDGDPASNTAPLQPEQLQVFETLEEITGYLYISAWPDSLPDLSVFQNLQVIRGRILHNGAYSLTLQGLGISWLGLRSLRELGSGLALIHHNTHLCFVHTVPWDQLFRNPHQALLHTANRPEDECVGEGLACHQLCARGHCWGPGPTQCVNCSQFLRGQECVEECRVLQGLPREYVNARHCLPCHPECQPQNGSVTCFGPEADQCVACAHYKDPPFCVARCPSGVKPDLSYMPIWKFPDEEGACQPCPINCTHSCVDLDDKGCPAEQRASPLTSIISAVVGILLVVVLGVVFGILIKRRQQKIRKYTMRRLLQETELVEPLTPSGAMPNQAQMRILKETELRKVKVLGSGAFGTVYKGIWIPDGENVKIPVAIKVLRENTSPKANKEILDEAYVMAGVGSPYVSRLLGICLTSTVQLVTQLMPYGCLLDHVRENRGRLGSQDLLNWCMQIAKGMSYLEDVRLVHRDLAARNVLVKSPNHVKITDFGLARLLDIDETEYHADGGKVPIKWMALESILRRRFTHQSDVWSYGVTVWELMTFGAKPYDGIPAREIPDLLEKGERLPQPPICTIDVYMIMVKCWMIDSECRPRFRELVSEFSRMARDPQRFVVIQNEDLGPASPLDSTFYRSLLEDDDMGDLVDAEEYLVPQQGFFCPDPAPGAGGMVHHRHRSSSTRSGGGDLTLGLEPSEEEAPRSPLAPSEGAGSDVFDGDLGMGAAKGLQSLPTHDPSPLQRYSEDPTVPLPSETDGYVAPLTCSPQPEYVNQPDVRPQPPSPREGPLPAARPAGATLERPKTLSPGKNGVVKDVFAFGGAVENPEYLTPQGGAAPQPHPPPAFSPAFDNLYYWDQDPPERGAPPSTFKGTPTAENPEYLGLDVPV

Cn1c(CSc2nc3ccccc3s2)nnc1SCC(=O)NCCN1CCOCC1
inactive: viability [1] 75% | viability [2] 97.6% | viability [3] 98.5% | differential viability (reversal) ([4]; H69AR cells + 2 uM doxorubicin) -3.51% | inhibition [5] 2.67% | inhibition [6] 10% | growth inhibition [7] 7.95% | growth inhibition [8] 32.4% | viability increase [9] -3.43% | viability [10] 92.9% | viability [11] 86.7% | inhibition [12] 0.27% | RAM network inhibition [13] 3.17%
98.5%: viability [4, 17]
102%: viability [4, 16]

Cc1cc(C)c2c(=O)n(CC(=O)NCCCN3CCN(c4ccccc4F)CC3)sc2n1
3.21%: viability [4, 17]
107%: viability [14]
active: viability [3] 3.21% | viability [10] 3.95% | viability [11] 1.7%
inactive: Her2 level [15] 70.5% | viability [1] 107% | differential viability (reversal) ([4]; H69AR cells + 2 uM doxorubicin) 2.02% | inhibition [5] -4.8% | inhibition [6] 10% | growth inhibition [7] 16.2% | growth inhibition [8] 7.71% | viability increase [9] -7.84% | inhibition [12] 1.52% | RAM network inhibition [13] 5%
1.19%: viability [4, 16]

Cc1cccc(N(CC(=O)N2CCCC2)S(=O)(=O)c2ccccc2)c1C
88.5%: viability [4, 17]
88.8%: viability [4, 16]
inactive: viability [1] 106% | viability [2] 112% | viability [3] 88.5% | differential viability (reversal) ([4]; H69AR cells + 2 uM doxorubicin) -0.32% | inhibition [5] -2.27% | inhibition [6] 1.82% | growth inhibition [7] -1.1% | growth inhibition [8] 4.24% | viability increase [9] -1.18% | viability [10] 93.9% | viability [11] 93.6% | inhibition [12] 2.05% | RAM network inhibition [13] 3.22%

CCOC(=O)C1=C(CS(=O)(=O)c2ccc(F)c(C)c2)NC(=O)NC1c1ccc(O)c(O)c1 (stereo not given)
92.6%: viability [4, 17]
83.4%: viability [4, 16]
inactive: viability [1] 112% | viability [2] 85.2% | viability [3] 92.6% | differential viability (reversal) ([4]; H69AR cells + 2 uM doxorubicin) 9.16% | inhibition [5] -4.13% | inhibition [6] -7.54% | growth inhibition [7] 0.775% | growth inhibition [8] -9.4% | viability increase [9] -1.64% | viability [10] 99.1% | viability [11] 94.8% | inhibition [12] -0.51% | RAM network inhibition [13] 1.66%

O=C(Nc1nc(-c2ccncc2)cs1)C1COc2ccccc2O1 (stereo not given)
64.8%: viability [4, 17]
inactive: Her2 level [15] 99.5% | viability [1] 83.5% | viability [2] 67.2% | differential viability (reversal) ([4]; H69AR cells + 2 uM doxorubicin) 4.21% | inhibition [5] 0.51% | inhibition [6] -8% | growth inhibition [8] 33.5% | viability increase [9] -5.71% | viability [10] 85.3% | viability [11] 83.9% | inhibition [12] 0.095% | RAM network inhibition [13] 7.12%
60.6%: viability [4, 16]
83.5%: viability [14]

Cc1cc(C)n2c(SCC(=O)Nc3cc(C)on3)nnc2n1
inactive: viability [1] 91.5% | viability [2] 104% | viability [3] 101% | differential viability (reversal) ([4]; H69AR cells + 2 uM doxorubicin) 21.3% | inhibition [5] -4.19% | inhibition [6] 5.71% | growth inhibition [7] -7.78% | growth inhibition [8] -16.6% | viability increase [9] 1.73% | viability [10] 102% | viability [11] 97.2% | inhibition [12] 1.88% | RAM network inhibition [13] 3.63%
79.2%: viability [4, 16]
101%: viability [4, 17]

OC1(c2cccc(C(F)(F)F)c2)CCN(c2ccc(-c3ccccc3)nn2)CC1
71.5%: viability [14]
61.9%: viability [4, 16]
59%: viability [4, 17]
active: viability [10] 10.7%
inactive: Her2 level [15] 78.5% | viability [1] 71.5% | viability [2] 86.4% | differential viability (reversal) ([4]; H69AR cells + 2 uM doxorubicin) -2.92% | inhibition [5] 0.27% | inhibition [6] 0.98% | growth inhibition [7] -3.31% | growth inhibition [8] -9.3% | viability increase [9] -8.34% | viability [11] 46.8% | inhibition [12] 1.11% | RAM network inhibition [13] 5.46%

CC(=O)n1cc(-c2ccncc2)c2ccccc21
85.3%: viability [4, 17]
94%: viability [14]
inactive: Her2 level [15] 108% | viability [1] 94% | viability [3] 85.3% | differential viability (reversal) ([4]; H69AR cells + 2 uM doxorubicin) 6.14% | inhibition [5] -7.2% | inhibition [6] -3% | growth inhibition [7] -5.77% | growth inhibition [8] -1.47% | viability increase [9] -3.7% | viability [10] 86.7% | viability [11] 82.6% | inhibition [12] 0.135% | RAM network inhibition [13] 0.27%
79.2%: viability [4, 16]

Cc1ccc(C2c3c(oc4ccccc4c3=O)C(=O)N2c2nnc(C(C)C)s2)o1 (stereo not given)
11.2%: viability [4, 17]
active: viability [3] 11.2%
14.7%: viability [4, 16]
inactive: Her2 level [15] 61% | viability [1] 84% | differential viability (reversal) ([4]; H69AR cells + 2 uM doxorubicin) -3.47% | inhibition [5] -5.2% | inhibition [6] 3.17% | growth inhibition [7] -13.3% | growth inhibition [8] -9.87% | viability increase [9] -3.23% | viability [10] 104% | viability [11] 98.1% | inhibition [12] 0.83% | RAM network inhibition [13] 1.85%
84%: viability [14]

CN(C)c1ccc(C(=O)Nc2nnc(-c3ccc(Cl)cc3)o2)cc1
47.8%: viability [4, 17]
active: viability [2] 13.4% | viability [11] 25.2%
92%: viability [14]
81.2%: viability [4, 16]
inactive: Her2 level [15] 75.5% | viability [1] 92% | differential viability (reversal) ([4]; H69AR cells + 2 uM doxorubicin) -33.4% | inhibition [5] 29.9% | inhibition [6] 21.5% | growth inhibition [7] 5.56% | growth inhibition [8] -19.4% | viability increase [9] -3.93% | viability [10] 26.8% | inhibition [12] 1.5% | RAM network inhibition [13] 2.45%

Cn1c(=O)c2c(nc(CN3CCc4ccccc4C3)n2Cc2cccc(Cl)c2)n(C)c1=O
active: viability [3] 31.2%
18.5%: viability [4, 16]
inactive: viability [1] 95% | viability [2] 45.5% | differential viability (reversal) ([4]; H69AR cells + 2 uM doxorubicin) 12.7% | inhibition [5] -3.2% | inhibition [6] -1.33% | growth inhibition [7] -8.07% | growth inhibition [8] -5.74% | viability increase [9] -7.3% | viability [10] 42.6% | viability [11] 47.6% | inhibition [12] -0.785% | RAM network inhibition [13] 4.55%
31.2%: viability [4, 17]
